Screening data (PubChem)
Pf growth 48h = inhibits P. falciparum growth in the first generation, 48 h. P. falciparum luciferase growth in erythrocytes, 48 h. Potency, µM (doses to about 28.7 µM), inactives show at the top dose activity change, negative = inhibition, usual class: inhibitors. hit rate 5.9% among 310,000. AID 504832; further: potency means the concentration at half of the fitted maximal effect; on the % scale 0 is the no-effect control and ±100 the full control effect
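Read-out is firefly luciferase luminescence from an integrated reporter in P. falciparum, so falling signal marks reduced parasite growth. Infected erythrocytes were at 2% hematocrit and 0.1% parasitemia (final) in Albumax-supplemented RPMI 1640.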
Shiga inhibitor = inhibitors of Shiga toxin in Vero cells | inhibition, % at 38.7 µM | Vero cells, Shiga toxin protein synthesis inhibition reporter | hit rate 9.2% among 290,000; in the data active means inhibition mostly above about 28%, no sharp cut-off; inactive means mostly below about 43%; further: 0% is about no effect
Marburg entry inh = Marburg virus entry inhibition; Marburg virus pseudotyped entry inhibition, cell reporter; Potency, µM (highest dose often 37.8 µM), without a hit: at the top dose activity change, negative = inhibition, most hits filed as inhibitors; hit rate 1.8% among 300,000; AID 540276; calls by dose curve; tested in HEK293 cells; further: potency means the concentration at half of the fitted maximal effect; on the % scale 0 is the no-effect control and ±100 the full control effect
CHX counter = affects cycloheximide protein synthesis inhibition readout, counter-screen; AID 2314; cell reporter, cycloheximide protein synthesis inhibition counterscreen; hit rate 12% among 300,000; max response, %; in the data active means max response mostly above about 13%, no sharp cut-off; inactive means mostly below about 14%; further: read at 38.3 µM for the half of the compounds with a filed dose; 0% is about no effect
LASV entry inh = inhibitors of Lassa virus binding or cell entry | Lassa virus pseudotype entry inhibition, cell reporter | Potency, µM (titrated, usually from 37.9 µM), for inactives: at the highest dose activity change, negative = inhibition, actives largely listed as inhibitors | hit rate 1.2% among 300,000 | AID 540256; calls by dose curve; tested in HEK293 cells; further: potency means the concentration at half of the fitted maximal effect; on the % scale 0 is the no-effect control and ±100 the full control effect; nearly all actives have a fitted effect of over 50% in size
Pf growth 96h = P. falciparum growth inhibition at 96 hour, primary screen for plastid delayed-death inhibitors. P. falciparum luciferase reporter growth, 96 h. Potency, µM (series often up to 28.7 µM), for inactives: at the highest dose activity change, negative = inhibition, hits mostly inhibitors. hit rate 6.9% among 320,000; further: potency means the concentration at half of the fitted maximal effect; on the % scale 0 is the no-effect control and ±100 the full control effect
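Luminescence readout: decreased luciferase signal marks inhibited growth of reporter-expressing P. falciparum in infected red cells (2% hematocrit, 0.05% parasitemia final), exposed to compound two generations (96 h, 37 C, 5% CO2).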
* = called active by the depositor; u = inconclusive; x = no result shown; + = active, no number; [ ] = remark or other dose. This is a sample that favours compounds with a hit; in the whole collection about 19% have one here. Unless noted, the call rests on the fitted dose curve; in most records, active means well fitted inhibition curve with a large enough effect; inconclusive means small, poorly fitted or top-dose-only effect, or another doubt; inactive means no such curve, though single readings can be large or run the other way.

SMILES	Pf growth 48h	Shiga inhibitor	Marburg entry inh	CHX counter	LASV entry inh	Pf growth 96h
COc1ccc(/C=C/C(=O)N2CCC(c3nc4ccccc4o3)CC2)cc1	x	x	4%[46.1 µM]	x	12%[46.1 µM]	x
Cc1cc2sc3nc(=O)n(-c4ccccc4)c(=O)n3c2cc1C	146%	32*	u	25*	u	244%
CC(=O)C1=C(O)C(=O)N(c2ccc(S(=O)(=O)Nc3nccs3)cc2)C1c1ccc([N+](=O)[O-])cc1 (stereo not drawn)	-26%	17	-11%[46.1 µM]	-3	4%[46.1 µM]	u
COc1ccc(-n2c(-c3ccc(Br)cc3)c[n+]3c2CCC3)cc1	6.6µM*	4	u	2	u	u
N#C/C(C(N)=O)=C1/SC=C(c2ccccc2)N1c1ccccc1	17%	-9	-14%	-1	u	u
Cc1ccc2oc(Nc3nc(-c4ccccc4)cc(=O)[nH]3)nc2c1	u	3	u	11	-17%	0.83µM*
Oc1ccc(-c2csc(Nc3ccccn3)n2)c(O)c1	261%	131*	x	34*	x	22%
Oc1ccc2cc(Br)ccc2c1CN1CCCC1	u	-6	2%[46.1 µM]	-1	-26%[46.1 µM]	4.7µM*
CS(=O)(=O)c1ccc2nc(NC(=O)c3ccco3)sc2c1	99%	40*	-40%	36*	u	143%
CC1CCCC2(C1)NC(=S)N(c1ccccc1)N2 (stereo not drawn)	39%	28	-1%	28*	1%	66%
O=C(O)C1Cc2ccccc2N2CCCC12 (stereo not drawn)	u	4	-1%[46.1 µM]	1	10%[46.1 µM]	1.9µM*
CCOC(=S)NC(=O)c1sc2ccccc2c1Cl	42%	27	26%	32*	6%	u
CCOc1cc(CNCCO)c(Cl)cc1OCC(=O)NCCc1ccccc1	u	-12	-7%	1	-18%	9%
Cc1ccc2c(C)c(C(=O)N3CCN(Cc4ccc5c(c4)OCO5)CC3)oc2c1C	u	75*	-4%[46.1 µM]	32*	1%[46.1 µM]	u
Cc1ccc(-n2[nH]c(C)c(C=NCc3ccncc3)c2=O)cc1	0%	53*	u	39*	28%[46.1 µM]	11%
O=C(NNc1nc(-c2ccccc2)cs1)c1ccco1	12µM*	23	-28%	12*	u	1.5µM*
Cc1cc(-c2n[nH]c(=S)n2/N=C/c2cccc([N+](=O)[O-])c2)n[nH]1	-5%	-4	21%	-4	-3%	1%
CN(CC(=O)NCCc1ccccc1)S(=O)(=O)c1ccc(Br)s1	-8%	46*	u	28*	0%	1%
COC(=O)c1ccc(CN2C(=O)C(C)N(C(=O)c3c(F)cccc3F)c3ccccc32)cc1 (stereo not drawn)	u	24	x	-4	x	u
COc1ccccc1-c1nnc(Nc2nc3c(OC)cccc3s2)o1	u	45*	u	12	u	u
Cc1noc(C(=O)Nc2cc(Cl)ccc2O)c1Cl	5.2µM*	32	u	18	-9%[46.1 µM]	19%
Cc1ccc2nc(/C(C#N)=C\c3ccc(N4CCCCC4)c([N+](=O)[O-])c3)[nH]c2c1	u	25	u	20	u	u
COc1cc(OC)c(NC2c3ccccc3C(=O)N2c2cc(C)ccn2)cc1Cl (stereo not drawn)	-12%	-4	x	-1	x	12µM*
CSc1ccccc1NC(=O)Nc1cccc(F)c1	91%	41*	u	22*	u	4%
Cn1c(=O)n(Cc2ccc(Cl)cc2)c(=O)c2c1nc1n2CCN1Cc1ccco1	u	-8	-23%	14	u	13µM*
SMILES	Pf growth 48h	Shiga inhibitor	Marburg entry inh	CHX counter	LASV entry inh	Pf growth 96h
CCN(CC)C(=S)SCC(=O)Nc1nc(-c2ccccc2)c(-c2ccccc2)o1	15%	-8	u	-3	u	47%
CC(CC(=O)O)CC(=O)Nc1ccc(Br)cc1 (stereo not drawn)	u	-16	4%[46.1 µM]	-2	-5%	-21%
O=C(CNC(=O)c1ccccc1)c1ccccc1	106%	x	x	x	x	202%
O=C(Cc1cccs1)N1CCC(c2nc3c(nnn3Cc3ccc(F)cc3)c(=O)[nH]2)CC1	u	5	-6%	-1	-9%	1%[5.75 µM]
O=C(CN1CCc2ccccc21)NCc1ccc2c(c1)OCO2	2%	-6	9%	8	21%	7%
O=C(C1CCN(S(=O)(=O)c2cccc3nonc23)CC1)N1CCCCC1	42%	15	-16%[46.1 µM]	-4	19%	2%
C/C=C(/C(=C/C)c1ccc(O)cc1)c1ccc(O)cc1	-23%	-13	-30%	-2	26µM*	u
COC(=O)N/N=C/c1cn(CCOc2ccc(OC)cc2)c2ccccc12	7%[0.00184 µM]	21	x	1	x	u
O=C(Nc1ccc(Oc2ccccc2)nc1)C1CCCCN1Cc1cccc(OCCO)c1 (stereo not drawn)	u	10	u	16	-8%[46.1 µM]	u
CCc1ccc(-c2cc(C)no2)cc1S(=O)(=O)N1CCN(c2cc(C)ccc2C)CC1	13µM*	3	u	-2	-16%[46.1 µM]	11%
Cc1ccc(-c2nn(-c3ccccc3)cc2/C=N/NC(=O)c2ccncc2)o1	10%	58*	-2%[46.1 µM]	65*	u	24%
COc1ccc(OC)c(S(=O)(=O)N2CCc3ccccc32)c1	u	16	u	-2	8%	-6%
C[C@@H](CO)NC(=O)c1ccc2c3n(nc2c1)-c1ccccc1CO3	139%	8	x	17*	x	302%
COc1cccc(CN(C)C(=O)c2cccc(S(=O)(=O)N3CCN(c4ccccc4)CC3)c2)c1OC	x	x	0%	x	x	x
CCN(CC)CCCC(C)NC(=O)c1cc(=O)c2ccccc2o1 (stereo not drawn)	-1%	-14	-11%[46.1 µM]	-3	-10%	5%
CCC(/C=C1\Sc2ccc(OC)cc2N1CCO)=C\c1sc2ccc(OC)cc2[n+]1CCO	0.59µM*	-3	u	-5	u	7.4µM*
COc1ccc(-c2cc(C)no2)cc1S(=O)(=O)N(C)Cc1ccco1	17%	-6	x	-5	x	-14%
Cc1nc2nc(-c3ccco3)nn2c(C)c1Cl	54%	8	u	14*	0%	x
Cc1csc(NC(=O)CSc2nc(C(C)C)nc3ccccc23)n1	-22%	5	u	2	u	-2%
